The values below come from PubChem BioAssay (NCATS).

“And” between values parts separate entries of the source, which are not always exact repeats. Equal entries are not always repeated. Results filed as inconclusive are left out. The source made the active and inactive calls. Calls follow the shape of the dose curve; as a rule, active = well fitted curve in the direction sought with a large enough effect; inconclusive = small, poorly fitted or top-dose-only effect, or another doubt; inactive = no such curve, though single readings can be large or run the other way.
% is scaled to controls: 0 for no effect and ±100 for the full control effect; potency is read from the fitted curve at half-maximal effect.

The experiment in a line: qHTS Assay for Identifying Gametocytocidal Compounds (AID 743244).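 As to max response: actives lower the fluorescent signal which means gametocytes are killed.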 The note with it: P. falciparum 3D7 stage III-V gametocytes, alamarBlue, 72 h; max response: active compounds read low. The procedure, abridged: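 Stage III–V gametocytes of P. falciparum 3D7 were seeded at 20,000 cells/well onto pre-dispensed compounds. After 72 h, 37 °C, 5% CO2, alamarBlue was added for another 24 h.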
`O=C(Nc1ccc(/C=C/c2ccc(NC(=O)c3cc(S(=O)(=O)O)c4cccnc4c3O)cc2S(=O)(=O)O)c(S(=O)(=O)O)c1)c1cc(S(=O)(=O)O)c2cccnc2c1O`: the max response is -6.63% (inactive).
In the case of `CCCCCCCCCCCCCCCCCC(=O)[O][Al]`, the max response is -2.25% (inactive).
Take `COC1=C(C(=O)O)N2C(=O)[C@@H](NC(=O)[C@H](N)C3=CCC=CC3)[C@H]2SC1`: the max response is -12.6% (inactive).
Turning to `CC(CN(C)C)CN1c2ccccc2S(=O)(=O)c2ccccc21` (stereo not drawn), the max response was -15.2% (inactive).
`C/C=C(/CC[C@@H](C)[C@H]1CC[C@H]2C3=CC[C@H]4[C@H](C)[C@@H](O)CC[C@]4(C)[C@H]3CC[C@]12C)C(C)C`: the max response is -5.29% (inactive).
The same measure, in the same setting: the same measure for `Nc1c(CC(=O)O)cccc1C(=O)c1ccccc1`: -9.51% (inactive) and 6.92% (inactive).
Regarding `c1cnc2cc3c(cc2n1)[C@@H]1CNC[C@H]3C1`, the max response was 0.0621% (inactive).
Turning to `CCC[C@@]1(CCc2ccccc2)CC(O)=C([C@H](CC)c2cccc(NS(=O)(=O)c3ccc(C(F)(F)F)cn3)c2)C(=O)O1`, the max response is 14.3% (inactive).
Regarding `O=C(CO)[C@@H](O)[C@H](O)[C@H](O)CO`, the max response was 0.975% (inactive).
Regarding `COCC1=C(C(=O)OC(C)OC(=O)OC(C)C)N2C(=O)[C@@H](NC(=O)/C(=N\OC)c3csc(N)n3)[C@H]2SC1` (stereo partly drawn), the max response was -2.17% (inactive) and -16.2% (inactive).
Take `CCC(=O)Oc1ccc2c(c1)CC[C@@H]1[C@@H]2CC[C@]2(C)[C@@H](OC(=O)CC)CC[C@@H]12`: the max response was -6.54% (inactive).
In the case of `CCC(CN)CC(C)CCNCC(O)CNCC(C)CC(CC)CN` (stereo not drawn), the max response was -11% (inactive).
Take `O=C[C@H](O)[C@@H](O)[C@H](O)[C@H](O)CO`: the max response is -1.25% (inactive).
For `COc1ccnc(CS(=O)c2nc3cc(OC(F)F)ccc3[nH]2)c1OC` (stereo not drawn), the max response was -13.5% (inactive).
As to `O=S(O)CNc1ccc(S(=O)(=O)c2ccc(NCS(=O)O)cc2)cc1`, the max response is -0.921% (inactive).
Same read-out and setting: as for `NCCCC(=O)O`, the figure is 8.69% (inactive) and -6.82% (inactive); as for `CC(=O)O[C@H]1CC[C@@]2(C)C(=CC[C@@H]3[C@@H]2CC[C@]2(C)C(c4cccnc4)=CC[C@@H]32)C1`, -2.25% (inactive); as for `O=C(O)[C@@H](O)[C@H](O)[C@H](O)[C@@H](O)C(=O)O` (tested in a mixture with another compound), 5.9% (inactive).
For `Cc1ccccc1CNc1ncnc2c1ncn2[C@@H]1O[C@H](CO)[C@@H](O)[C@H]1O`, the max response is -9.34% (inactive).
Turning to `Cc1c(O)cc2c(c1C)O[C@](C)(CCC[C@H](C)CCC[C@H](C)CCCC(C)C)CC2`, the max response is -0.611% (inactive).
As for `COc1cc([C@@H]2c3cc4c(cc3C(O[C@@H]3O[C@@H]5COC(c6cccs6)O[C@H]5[C@H](O)[C@H]3O)C3COC(=O)[C@@H]32)OCO4)cc(OC)c1O` (stereo partly drawn), the max response is -13.4% (inactive).
`Oc1cccc(-c2c3nc(c(-c4cccc(O)c4)c4ccc([nH]4)c(-c4cccc(O)c4)c4nc(c(-c5cccc(O)c5)c5ccc2[nH]5)CC4)C=C3)c1`: the max response is -1.27% (inactive) and -6.31% (inactive).
With `CCCCOC(=O)C(=O)Nc1cccc(-c2nn[nH]n2)c1`, the max response is 31.5% (inactive).
`CCOC(=O)COc1ccc2c(C)c(CCN(CC)CC)c(=O)oc2c1`: the max response is 15% (inactive).
On to `COc1cc2c(c(OC)c1OC)-c1c(cc3c(c1OC)OCO3)C[C@@H](C)[C@](C)(O)C2`, for which the max response is 3.46% (inactive) and 15.8% (inactive).
With `O=C(Cn1c(=O)sc2ccc(Cl)cc21)N1CCN(CCO)CC1`, the max response is -8.47% (inactive).
As to `CCCCCCCC(=O)CC[C@@H]1[C@@H](C/C=C\CCCC(=O)OC(C)C)[C@@H](O)C[C@H]1O`, the max response is 0.0052% (inactive).
The same measure, in the same setting: the same measure for `C[C@H](CSC(=O)c1ccccc1)C(=O)N1C[C@@H](Sc2ccccc2)C[C@H]1C(=O)O`: 13.2% (inactive).
As for `CCCCCCCCCCCCCCCCCC(=O)OCCO`, the max response was -0.219% (inactive).
Regarding `CCN(CC)c1ccc(C(=C2C=CC(=[N+](CC)CC)C=C2)c2ccccc2)cc1`, the Potency was 11.2 µM (active).
For the molecule `COC(=O)C1=C(C)NC(C)=C(C(=O)O[C@H]2CCN(Cc3ccccc3)C2)[C@H]1c1cccc([N+](=O)[O-])c1`, the max response is 22.4% (inactive).
`Cn1nnnc1SCC1=C(C(=O)O)N2C(=O)[C@@H](NC(=O)[C@H](OC=O)c3ccccc3)[C@H]2SC1`: the max response was 10.2% (inactive).
Consider `C/C=C1\NC(=O)[C@H]2CSSCC/C=C/[C@H](CC(=O)N[C@H](C(C)C)C(=O)N2)OC(=O)C(C(C)C)NC1=O` (stereo partly drawn), for which the Potency is 0.59 µM (active).
With `COc1ccc(CNCC(O)COc2ccc3[nH]c(=O)ccc3c2)cc1OC` (stereo not drawn), the max response is -1.67% (inactive).
On the same count and under the same terms, as for `C[N+](C)(CCCCCC[N+](C)(C)C1c2ccccc2-c2ccccc21)C1c2ccccc2-c2ccccc21`, the figure is -0.956% (inactive); as for `CN1CC(O)c2cc(N=NC(N)=O)c(O)cc21` (stereo not drawn), -4.67% (inactive).
As to `CS(=O)(=O)Nc1cc2occ(NC=O)c(=O)c2cc1Oc1ccccc1`, the max response was -2.7% (inactive).
Turning to `COC[C@H](c1ccc(C(F)(F)F)cc1)N1CCN(C2(C)CCN(C(=O)c3c(C)ncnc3C)CC2)C[C@H]1C`, the max response was -5.74% (inactive).
